Among the test systems are HCT-15 colon; HT29 colon; SNB-75 CNS; SNB-19 CNS; U251 CNS; PC-3 prostate; SK-MEL-5 melanoma; UACC-62 melanoma; LOX IMVI melanoma; SK-MEL-28 melanoma; SK-MEL-2 melanoma; EKVX NSCLC; SN12C renal; UO-31 renal; TK-10 renal; ACHN renal; CAKI-1 renal; A498 renal; CCRF-CEM leukemia; MOLT-4 leukemia.
Experiment in all cases: NCI-60 one-dose screen, 48 h (100 = growth as untreated, 0 = no growth, -100 = all killed)
What all share (details): 10 µM unless noted

SMILES strings stand for the structures. Compounds without any hit were thinned out: in the full panel of roughly 83,000, 20% have a hit.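 Cell lines were cultured in 96-well plates, exposed to a single compound concentration, and assessed for percent growth 48 hours later.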 A number with no mark means an inactive call. Calls of active or inactive are those of the source. The calls were made as follows: active = growth percent below 10; inactive = the rest.

Take `N#Cc1c(N)n2c(nc1=Nc1ccc([N+](=O)[O-])cc1)sc1cc(Cl)ccc12`: the growth in the experiment on HCT-15 colon was 95.9%; with HT29 colon, 99.2%; in the experiment with SNB-75 CNS, 60.9%; in the experiment on SNB-19 CNS, 95.7%; with U251 CNS, 85.8%; in the experiment with PC-3 prostate, 81.8%. For the same molecule, the growth is 73% in the experiment with SK-MEL-5 melanoma; 53.1% in the experiment with UACC-62 melanoma; 79.4% in the experiment on LOX IMVI melanoma; 106% in the experiment on SK-MEL-28 melanoma; 99.4% in the experiment with SK-MEL-2 melanoma; 84.3% in the experiment with EKVX NSCLC. Further, the growth in the experiment on SN12C renal was 89.4%; in the experiment with UO-31 renal, 75.2%; in the experiment on TK-10 renal, 148%; in the experiment on ACHN renal, 90.7%; in the experiment with CAKI-1 renal, 85.2%; in the experiment with A498 renal, 102%. Besides, the figures for the growth with CCRF-CEM leukemia and in the experiment with MOLT-4 leukemia were 83.6% and 93.4%, respectively.
Take `CC(C)n1nc(C#Cc2cccc3cc(-c4cccc(C(F)(F)F)c4)ncc23)c2c(N)ncnc21`: the growth in the experiment on HCT-15 colon is 64.3%; in the experiment with HT29 colon, 29.7%; with SNB-75 CNS, -4.27% (active); with SNB-19 CNS it was 99.6%; with U251 CNS, 63.6%; in the experiment with PC-3 prostate, 59.6%. In addition, the growth is 85.1% in the experiment with SK-MEL-5 melanoma; 66.6% in the experiment with UACC-62 melanoma; 58.1% in the experiment on LOX IMVI melanoma; 83.3% with SK-MEL-28 melanoma; 42.8% in the experiment on SK-MEL-2 melanoma; 93.6% in the experiment with EKVX NSCLC. The growth in the experiment on SN12C renal was 86.1%; with UO-31 renal it was 82%; in the experiment on TK-10 renal, 85.1%; with ACHN renal, 68.7%; in the experiment with CAKI-1 renal, 86.8%; in the experiment with A498 renal it was 83.5%. For the same molecule, the growth with CCRF-CEM leukemia was 39.5%; in the experiment with MOLT-4 leukemia it was 43.2%.
For `Nc1nc(I)c2ncn(C3OC(CO)C(O)C3O)c2n1` (stereo not given), the growth is 104% in the experiment with HCT-15 colon; 141% with HT29 colon; 130% in the experiment on SNB-75 CNS; 102% in the experiment with SNB-19 CNS; 100% in the experiment with U251 CNS; 124% in the experiment on PC-3 prostate. Moreover, the growth with SK-MEL-5 melanoma was 102%; in the experiment with UACC-62 melanoma, 90.4%; with LOX IMVI melanoma, 93.5%; with SK-MEL-28 melanoma, 126%; in the experiment on SK-MEL-2 melanoma, 159%; in the experiment with EKVX NSCLC it was 96.6%. Further, the growth with SN12C renal is 100%; with UO-31 renal it was 96%; in the experiment on TK-10 renal it was 134%; in the experiment on ACHN renal it was 111%; with CAKI-1 renal, 9.47% (active); with A498 renal it was 103%. Also, the growth in the experiment with CCRF-CEM leukemia is 116%; in the experiment on MOLT-4 leukemia, 109%.
Turning to `CCc1nc2ccccc2[nH]1`, the growth is 108% in the experiment with HCT-15 colon; 108% in the experiment on HT29 colon; 91.1% in the experiment on SNB-75 CNS; 98.3% with SNB-19 CNS; 106% in the experiment with U251 CNS; 101% with PC-3 prostate. Also, the growth was 110% in the experiment with SK-MEL-5 melanoma; 98.9% in the experiment on UACC-62 melanoma; 107% in the experiment with LOX IMVI melanoma; 105% with SK-MEL-28 melanoma; 127% in the experiment on SK-MEL-2 melanoma; 112% with EKVX NSCLC. Also, the growth was 95.6% in the experiment on SN12C renal; 80.1% in the experiment on UO-31 renal; 118% in the experiment with TK-10 renal; 108% with ACHN renal; 109% in the experiment with CAKI-1 renal; 96.1% in the experiment with A498 renal. Moreover, the values for the growth with CCRF-CEM leukemia and with MOLT-4 leukemia were 98.8% and 97.5%, respectively.
Take `COc1ccc(C2CC(c3ccc4ccccc4c3)=NN2c2nc(O)c(C3=c4cc(Cl)ccc4=NC3=O)s2)cc1` (stereo not given): the growth with HCT-15 colon is -33.4% (active); in the experiment on HT29 colon, -46.5% (active); in the experiment on SNB-75 CNS, -51.5% (active); in the experiment on SNB-19 CNS, 3.08% (active); in the experiment on U251 CNS it was -94.6% (active); in the experiment with PC-3 prostate, -44.4% (active). The growth is -95.2% (active) in the experiment with SK-MEL-5 melanoma; -46.5% (active) in the experiment with UACC-62 melanoma; -75.7% (active) with LOX IMVI melanoma; -18.8% (active) in the experiment on SK-MEL-28 melanoma; -77% (active) with SK-MEL-2 melanoma; -74.3% (active) in the experiment with EKVX NSCLC. The growth in the experiment on SN12C renal was -30.5% (active); in the experiment on UO-31 renal it was -85% (active); with TK-10 renal, -66.6% (active); with ACHN renal, -63.8% (active); in the experiment on CAKI-1 renal, -50.4% (active); in the experiment on A498 renal, -84.3% (active). Also, the growth with CCRF-CEM leukemia is -19% (active); with MOLT-4 leukemia, -21.5% (active).
On to `O=C1CC(c2ccc3c(c2)OCO3)Nc2cc3c(cc21)OCO3` (stereo not given), for which the growth in the experiment with HCT-15 colon was 14%; in the experiment with HT29 colon, 1.47% (active); in the experiment on SNB-75 CNS it was 14.3%; with SNB-19 CNS, 28.3%; in the experiment on U251 CNS, 7.39% (active); in the experiment on PC-3 prostate it was 17.7%. In addition, the growth is 1.16% (active) in the experiment with SK-MEL-5 melanoma; 21% in the experiment with UACC-62 melanoma; 25.3% in the experiment with LOX IMVI melanoma; 65.6% with SK-MEL-28 melanoma; 11.7% in the experiment with SK-MEL-2 melanoma; 36.2% in the experiment on EKVX NSCLC. Also, the growth with SN12C renal is 22.7%; in the experiment on UO-31 renal it was 52.6%; with TK-10 renal, 34.6%; in the experiment on ACHN renal, 45.8%; in the experiment on CAKI-1 renal, 43.4%; with A498 renal, -17.4% (active). The growth in the experiment on CCRF-CEM leukemia was 9.73% (active); with MOLT-4 leukemia it was 26%.
In the case of `CC(=O)Nc1cccc(C2=CC(c3ccc(C)cc3)n3ncnc3N2)c1` (stereo not given), the growth in the experiment with HCT-15 colon is 99.3%; in the experiment on HT29 colon, 109%; with SNB-75 CNS it was 94.2%; in the experiment on SNB-19 CNS, 91.1%; with U251 CNS, 97.3%; with PC-3 prostate, 84.1%. Moreover, the growth in the experiment on SK-MEL-5 melanoma was 91.3%; in the experiment with UACC-62 melanoma it was 85.6%; with LOX IMVI melanoma, 93.8%; in the experiment on SK-MEL-28 melanoma, 107%; in the experiment on SK-MEL-2 melanoma, 103%; in the experiment on EKVX NSCLC it was 102%. For the same molecule, the growth with SN12C renal was 101%; in the experiment on UO-31 renal, 79.7%; in the experiment with TK-10 renal it was 110%; in the experiment with ACHN renal, 96.7%; in the experiment on CAKI-1 renal, 106%; with A498 renal, 93.9%. In addition, the values for the growth in the experiment with CCRF-CEM leukemia and in the experiment on MOLT-4 leukemia were 110% and 87.9%, respectively.
As for `Cc1c2c(cn1Cc1ccccc1)CCc1cn(C)nc1-2`, the growth was 95.1% in the experiment with HCT-15 colon; 98% in the experiment with HT29 colon; 95.9% in the experiment with SNB-75 CNS; 105% in the experiment on SNB-19 CNS; 97.2% with U251 CNS; 71.4% in the experiment with PC-3 prostate. Also, the growth in the experiment with SK-MEL-5 melanoma was 53.5%; in the experiment with UACC-62 melanoma it was 70.4%; with LOX IMVI melanoma, 85.2%; with SK-MEL-28 melanoma, 104%; in the experiment with SK-MEL-2 melanoma it was 114%; in the experiment on EKVX NSCLC, 73.2%. For the same molecule, the growth in the experiment on SN12C renal was 87%; with UO-31 renal, 68.6%; in the experiment on TK-10 renal, 107%; in the experiment on ACHN renal, 80.3%; in the experiment on CAKI-1 renal, 58.8%; in the experiment on A498 renal it was 97.5%. Moreover, the figures for the growth with CCRF-CEM leukemia and in the experiment on MOLT-4 leukemia were 74.4% and 69.7%, respectively.

Source of the values: PubChem BioAssay (NCI).
